This is part of a sample that, as a whole, favours compounds with a hit. Of some 83,000 tested, about 20% had one in any assay.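 Growth was measured after 48 h exposure to one concentration of compound in 96-well plates. Values under 10 count as active.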 A number with no mark means an inactive call. Calls of active or inactive are those of the source.
Assays:
Test in all cases: NCI-60 one-dose screen, 48 h (100 = growth as untreated, 0 = no growth, -100 = all killed)
Conditions in all cases: 10 µM unless noted
RPMI-8226 leukemia = test system: RPMI-8226 leukemia
OVCAR-8 ovarian = test system: OVCAR-8 ovarian
OVCAR-5 ovarian = test system: OVCAR-5 ovarian
OVCAR-4 ovarian = test system: OVCAR-4 ovarian
SK-OV-3 ovarian = test system: SK-OV-3 ovarian
IGROV1 ovarian = test system: IGROV1 ovarian
OVCAR-3 ovarian = test system: OVCAR-3 ovarian
NCI/ADR-RES ovarian = test system: NCI/ADR-RES ovarian
T-47D breast = test system: T-47D breast
MDA-MB-435 melanoma = test system: MDA-MB-435 melanoma
SW-620 colon = test system: SW-620 colon
MCF7 breast = test system: MCF7 breast
HCT-116 colon = test system: HCT-116 colon
HCC-2998 colon = test system: HCC-2998 colon
KM12 colon = test system: KM12 colon
MDA-MB-468 breast = test system: MDA-MB-468 breast
HS 578T breast = test system: HS 578T breast
BT-549 breast = test system: BT-549 breast

Row | SMILES | growth (RPMI-8226 leukemia) | growth (OVCAR-8 ovarian) | growth (OVCAR-5 ovarian) | growth (OVCAR-4 ovarian) | growth (SK-OV-3 ovarian) | growth (IGROV1 ovarian) | growth (OVCAR-3 ovarian) | growth (NCI/ADR-RES ovarian) | growth (T-47D breast) | growth (MDA-MB-435 melanoma) | growth (SW-620 colon) | growth (MCF7 breast) | growth (HCT-116 colon) | growth (HCC-2998 colon) | growth (KM12 colon) | growth (MDA-MB-468 breast) | growth (HS 578T breast) | growth (BT-549 breast)
1 | CN1CCN(c2ccc3c(c2)nc(NNC(=O)c2cnccn2)c2cccn23)CC1 | 5.23% (active) | -79.4% (active) | -25% (active) | -37.6% (active) | -51.3% (active) | 12.4% | -19.7% (active) | -10% (active) | -55.6% (active) | 5.71% (active) | 9.85% (active) | -39.1% (active) | -52.1% (active) | -44.5% (active) | 1.89% (active) | -42.2% (active) | – | –
2 | COc1ccc(C(=O)/C=C/c2ccccc2Br)cc1S(N)(=O)=O | -9.4% (active) | -64.5% (active) | – | 35.2% | 69.8% | 38.5% | -56.5% (active) | 16.1% | -5.31% (active) | 23.4% | -45.7% (active) | -70.5% (active) | -97% (active) | -65.6% (active) | -71% (active) | -60.3% (active) | 47% | –
3 | COc1ccc(-c2nnc3ccc(N/N=C/c4ccc(O)cc4)nn23)cc1 | 13.1% | 45.4% | 88.9% | 47.9% | 104% | 39.3% | 37.6% | 26% | 45.4% | 45.8% | 67.1% | 13.2% | 27.3% | 14.9% | 28.5% | 48.2% | 46.8% | –
4 | COc1cc2c(c(OC)c1OC)C(=O)CC(c1cccc(NC(=O)c3cc([N+](=O)[O-])ccc3Cl)c1)O2 (stereo unspecified) | 30.3% | -11.6% (active) | 67.2% | 57.2% | 57.1% | 12.5% | 16% | 15% | 23.6% | 28.5% | -6.32% (active) | 11.7% | -66.1% (active) | 33% | -54.7% (active) | – | – | -11% (active)
5 | O=C(NNc1nc2cc(F)ccc2n2c(CN3CCCCC3)ccc12)c1cnccn1 | -2.84% (active) | -84% (active) | – | -45.5% (active) | -63.7% (active) | -3.63% (active) | -45.9% (active) | -31.5% (active) | -61.5% (active) | -46.3% (active) | 2.86% (active) | -55.9% (active) | -86.9% (active) | -65.2% (active) | -29.8% (active) | -62.8% (active) | 23.7% | –
6 | O=C(Nc1ccc(C(F)(F)F)cc1)Nc1ccc2oc(=O)ccc2c1 | -20.4% (active) | 15.7% | 39.5% | 41.7% | 16% | 33% | 26.7% | 12.4% | 19% | 24.1% | 31.2% | 2.63% (active) | 8.31% (active) | 32.5% | 16% | 5% (active) | 49.7% | –
7 | COc1ccc(C2=NN(c3ccccc3)C(c3ccc(OCc4ccccc4)c(OC)c3)C2)cc1OC (stereo unspecified) | 120% | 92.6% | – | 113% | 98.1% | 102% | 109% | 109% | 89.4% | 105% | 101% | 84.8% | 85.9% | 117% | 91.8% | 105% | 94.1% | –
8 | COc1cc(OC)cc(C(=O)Nc2cccc(-c3cn(-c4ccc(S(N)(=O)=O)cc4)nn3)c2)c1 | 114% | 39.4% | 113% | 72% | 47.5% | 99.5% | 90.9% | 94.4% | 87.8% | 97.2% | 99.6% | 77.3% | 94% | 107% | 87.9% | 95.4% | – | –
9 | COc1ccccc1/C=C/C(=O)c1ccc(OC)c(S(N)(=O)=O)c1 | 4.34% (active) | -9.18% (active) | 12.4% | 42.9% | 47.5% | 38.9% | 7.84% (active) | 22.9% | 17% | 27.2% | 20.5% | 8.25% (active) | 5% (active) | 29.5% | 6.73% (active) | 20.7% | 60.4% | –
10 | Cc1cc(C)n(-c2ccc3nnc(-c4ccccc4)n3n2)n1 | 119% | 96.9% | 128% | 92.9% | 128% | 111% | 91.6% | 76.1% | 95.5% | 106% | 103% | 89.9% | 106% | 103% | 97.4% | 97% | 117% | –
11 | O=C(Cn1c(/C=C/c2cccc([N+](=O)[O-])c2)nc2ccccc2c1=O)Nc1ccccc1 | 113% | 35.7% | 104% | 98% | 49.4% | 106% | 54.6% | 65% | 82.6% | 94.3% | 91.2% | 42.2% | 57.6% | 120% | 74.6% | 98.9% | 87.2% | –
12 | CN1CCN(c2ccc(C(=O)/C=C/c3cc(C(F)(F)F)cc(C(F)(F)F)c3)cc2)CC1 | -19.4% (active) | -93.4% (active) | -95.8% (active) | -23.8% (active) | -89.5% (active) | -36.6% (active) | -54.4% (active) | -39.3% (active) | -68.7% (active) | -60.8% (active) | -44.8% (active) | -82.3% (active) | -87.4% (active) | -91% (active) | -56.8% (active) | -69.3% (active) | 26.9% | –
13 | Cc1ccc(-c2nnc3ccc(N/N=C/c4ccccc4)nn23)cc1 | 80.6% | 87.1% | 107% | 69.1% | 100% | 98.9% | 30.3% | 84.1% | 98.8% | 76.1% | 90.6% | 47.9% | 99.5% | 111% | 57.2% | 91.4% | 46.6% | –
14 | COc1ccc(C(=O)/C=C/c2cccc(Cl)c2Cl)cc1S(N)(=O)=O | -8.84% (active) | -64% (active) | -7.8% (active) | 35.9% | 43.3% | 10.1% | -56.1% (active) | 13.3% | -17.3% (active) | 14.3% | -47.3% (active) | -39.7% (active) | -98% (active) | -48.5% (active) | -62.3% (active) | -16.4% (active) | – | –
